Experimental data taken from PubChem BioAssay AID1159524 (National Center for Advancing Translational Sciences (NCATS), 2015).
Values joined by “and” are separate entries in the source; they are usually repeats but may differ in a detail not shown here. Equal values may be shown once. Screen size: about 410,000 compounds; about 5,100 (1.2%) were called active. Not shown: some 8% with an inconclusive outcome. The sample holds actives, similar compounds and a random draw of the others, so the mix is not that of the screen. Unmarked numbers belong to inactive results. Calls come from the whole dose curve; tested in HEK293T cells.

Test: High Throughput Screening for Foot and Mouth Disease Virus Antivirals; note: read-out not given here; nearly all actives have a fitted effect of over 45% in size
Details: FMDV antiviral cell-based qHTS; series mostly up to 57.9 µM; activity change, negative = inhibition: at the top concentration
% is set by controls: 0 for no effect and ±100 for the full control effect; potency is the fitted concentration of half-maximal effect.

Structure (SMILES)	activity change, negative = inhibition	Potency
CCOc1ccccc1N(C)C(=O)c1cc2c(s1)-c1ccccc1OC2	-12.7%	
CCOC(=O)c1c(NC(=O)COC(=O)c2ccc(S(=O)(=O)C(F)F)cc2)sc(C(=O)N(C)C)c1C	0.764%	
Cc1cnc(CNc2cc(-c3c(C)noc3C)ncn2)cn1	3.33%	
COc1ccc(C2Sc3ccccc3NC3=C2C(=O)c2ccccc23)c(OC)c1OC (stereo unspecified)	8.34%	
Cc1csc(NC(=O)C2CCN(S(=O)(=O)c3ccccc3)CC2)n1	-12.9%	
Cc1ccc(C)c(N2CCN(C(=O)Cn3ncc4c(=O)oc5ccc(C)cc5c43)CC2)c1	0%	
O=C(CSc1nc(=O)n(Cc2cccnc2)c2c1CCC2)Nc1ccc(F)cc1F	22.1%	
CN(C)C1=NC[C@H](Cc2ccccc2)N1CCc1ccc(F)cc1	0%	
CCOC(=O)C1=C(c2ccccc2)NC(=O)NC1c1cc(OC)c(OC)cc1OC (stereo unspecified)	-0.619%	
CCOc1ccc(-c2ccc(SCC(=O)N3CCOCC3)nn2)cc1	-17.8%	
COCCNC(=O)c1ccc2c(c1)N=C(C)c1cc(C)ccc1S2	-1.97%	
Cn1c(=O)c(CCc2ccccc2)nc2cnc(Nc3ccccc3)nc21	21.2%	
COc1ccc(-c2nn(C)c(=O)c3ccccc23)cc1NC(=O)COc1ccccc1		17.8 µM (active)
COc1ccc(Oc2ncc3nc(C)c(=O)n(-c4ccccc4)c3n2)cc1	-15.8%	
COCCNc1ccnc(-c2cccc(NS(C)(=O)=O)c2)n1	8.19%	
Cc1ccc(-c2cn3cc(C)ccc3n2)cc1		8.91 µM (active)
Cc1ccc(S(=O)(=O)NCCC(=O)Nc2cccc(S(N)(=O)=O)c2)cc1C	10.4%	
CCCc1nc2scc(-c3ccc(C)cc3)c2c(=O)n1N	-16.7%	
COc1cc(OC)c2c(c1Cl)OC1(C2=O)C(O)=CC(=O)CC1C (stereo unspecified)	-10%	
Cc1cccc(N2CCN(C(=O)c3ccc4c(c3)CCN4S(=O)(=O)c3ccccc3)CC2)c1C	-17.5%	
O=C(NC(c1ccc(-c2ccccc2)cc1)c1cnccn1)C1CCN(CCOc2ccc(Cl)cc2Cl)CC1 (stereo unspecified)		35.5 µM (active)

Structure (SMILES)	activity change, negative = inhibition	Potency
CCC(C)(C)NC(=O)CN(C(=O)C(=O)Nc1ccc2c(c1)OCCO2)C(C)(C)CC	12.4%	
CC1=C(c2ccc(F)cc2)S(=O)(=O)N=C1N1CCC(C(=O)NCCc2ccccc2C)CC1	-26.8%	
COCCn1c(=O)c(-c2cccs2)nc2cncnc21	-16.5%	
O=C(c1cc(C(F)(F)F)cc(C(F)(F)F)c1)N1CCC2(CCCN(c3ccccn3)C2)CC1	-8.26%	
COc1ccccc1C1CN(Cc2ccccc2O)Cc2ccccc2O1 (stereo unspecified)	-7.77%	
COC(=O)c1ccccc1-c1cc(C)cc2c1OC(CNC(=O)C1CCOC1)C2 (stereo unspecified)	5.07%	
CC(C)[C@@H]1NC(=O)[C@H](Cc2ccccc2)NC(=O)[C@@H](CC(=O)O)NC(=O)CNC(=O)[C@H](CCCNC(=N)N)NC1=O	1.14% [at 39.8 µM]	
CCOc1ccccc1NC(=O)C1=C(C)Nc2ncnn2C1c1ccc(NC(C)=O)cc1 (stereo unspecified)	2.66%	
COc1cc(Cl)c(C)cc1NC(=O)COC(=O)c1cc(SC)ccc1Cl	5.31%	
CS(=O)(=O)Nc1cccc(-c2cncnc2Nc2ccccc2)c1	-6.46%	
O=C(Cc1ccccc1)Nc1sc2c(c1C(=O)Nc1ccc(Br)cc1)CCC2	-16.6%	
COc1ccc(-n2c(CNC(=O)c3cc(C(F)(F)F)ccc3Cl)nnc2SC)cc1	-5.43%	
Cc1nnc(SCc2cc(=O)c3cc(F)ccc3[nH]2)n1C	0.843%	
Cc1cc(N2C(=O)c3ccc(C(=O)NCc4ccccc4)cc3C2=O)no1	-0.135%	
CC(=O)Nc1ccc(S(=O)(=O)N2CCN(c3ccc([N+](=O)[O-])c(NCCN4CCOCC4)c3)CC2)cc1	-4.77%	
CC(=O)N1CCCc2cc(S(=O)(=O)N3CCCC(C(=O)N4CCN(c5cccc(Cl)c5)CC4)C3)ccc21 (stereo unspecified)		17.8 µM (active) and 12.6 µM (active)
CN1CCN(C(=O)O[C@@H]2c3nccnc3C(=O)N2c2ccc(Cl)cn2)CC1	-5.32%	
CCN1CCN(Cc2c(O)ccc3oc(C)c(C(=O)Nc4ccc(C)cc4C)c23)CC1	-16.2%	
COc1cccc(C(=O)NC(=O)Nc2nc(C)cc(C(F)(F)F)n2)c1	-4.85%	
O=C(c1ccco1)N1CCC2(CC1)CN(c1ncccn1)C2	-11.2%	
Cc1cccc(NC(=O)c2nc(S(=O)(=O)Cc3ccccc3)ncc2Cl)c1		10 µM (active)

Structure (SMILES)	activity change, negative = inhibition	Potency
COc1cc2c(cc1O)C(SC)=NC(C)(C)C2		20 µM (active)
COc1ccc(-c2[nH]c3c(c2-c2c(-n4cccc4)n(C)c(=O)n(C)c2=O)c(=O)n(C)c(=O)n3C)cc1	-8.33%	
COc1ccccc1N1CCN(c2ncnc3onc(-c4cccc(Cl)c4)c23)CC1	-0.743%	
CCCCC(=O)N(C)c1c(CC)nc2c(OCc3ccc(Cl)cc3Cl)cccn12	-24.1%	
Cc1cccc(N2CCC(NCc3c(C(=O)N4CCCCC4)nc4c(C)cccn34)CC2)c1	-28.4%	
COc1cccc(CN(C)CC(=O)NCc2ccccc2Cl)c1OC	15.7%	
CCCCn1c(SCc2ncc(-c3ccccc3)o2)nc2cc(S(N)(=O)=O)ccc21		28.2 µM (active)
COc1cc(=O)n2c(c1C(=O)NC(C)c1ccco1)CCN(C(=O)c1cn3ccc(C)cc3n1)CC2 (stereo unspecified)	12.5%	
CCN(CC)S(=O)(=O)c1ccc(N(C)Cc2cccc(OC)c2OC)nc1		20 µM (active)
CC(=O)OC1C2(CC3N4C(=O)C5(CO)SSC4(CC31O)C(=O)N5C)OC(C)C(C)(C)C2=O (stereo unspecified)		2 µM (active)
COc1ccc(-n2c(=O)c(-c3cn(C)c4ccccc34)nc3cnc(OC)nc32)cc1	-6.96%	
CCc1ccc(NC(=O)CN2C(=O)C(c3ccccc3)=NC23CCCCCC3)cc1	-15.1%	
CCC1CCCCN1S(=O)(=O)c1ccc(NC(=O)c2cc(=O)c3ccccc3o2)cc1 (stereo unspecified)		20 µM (active)
CN[C@@H]1[C@H](O[C@H]2[C@H](O[C@H]3[C@H](O)[C@@H](O)[C@H](N=C(N)N)[C@@H](O)[C@@H]3N=C(N)N)O[C@@H](C)[C@]2(O)CO)O[C@@H](CO)[C@H](O)[C@H]1O	3.92%	
Cc1ccc(-c2nn(CC(C)(C)C)c3ncnc(N)c23)cc1	-19.5%	
O=C(CSc1ccccc1)Nc1cc(Cl)ccc1Oc1ccccc1	-28.7%	
O=c1ccc2c(-c3ccccc3S(=O)(=O)O)c3ccc(O)c(O)c3oc-2c1O		7.08 µM (active)
Cc1ccc(-n2cc3ccc([N+](=O)[O-])cc3n2)cc1	-31.7%	
CCCN(C/C=C/I)C1CCc2ccc(O)cc2C1 (stereo unspecified)	-6.2%	
